The record followed here is PubChem BioAssay (EPA / NIEHS).

Results filed as inconclusive are left out. Active and inactive are the calls of the source. How the source made its calls: active means hit-call score of the fitted dose curve at least 0.9, where 1 is the maximum; inconclusive means response in the unintended direction; inactive means score below 0.9.

A short description of the test: Tanguay_ZF_120hpf_JAW_legacy: (Legacy) Oregon State University Tanguay Lab 120 Hour Post-fertilization zebrafish Assay for Jaw Malformation (AID 2283638).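 On AC50: active means more embryos with jaw malformation than DMSO controls.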 An outline of the steps: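 Binary jaw-malformation calls at 120 hpf by brightfield imaging; DMSO (0.64% v/v) = baseline. Embryos: 5D wild-type, pronase-dechorionated, one per well from 6 hpf, static exposure, 28C, sealed, dark.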
Consider `C=CC(=O)NCNC(=O)C=C`, for which the result was inactive.

As for `Cc1ccccc1[N+](=O)[O-]`, the result was inactive. Same read-out and setting: the entry for `NS(=O)(=O)C(F)(F)C(F)(F)C(F)(F)C(F)(F)C(F)(F)C(F)(F)C(F)(F)C(F)(F)F` is “inactive”.

Take `ClC1=C(Cl)[C@]2(Cl)[C@@H]3[C@@H](Cl)[C@H]4O[C@H]4[C@@H]3C1(Cl)C2(Cl)Cl`: the call was inactive. Regarding `Nn1cnnc1`, the compound was classed as inactive. Take `CCC(=O)O[C@H]1CC[C@H]2[C@@H]3CCC4=CC(=O)CC[C@]4(C)[C@H]3CC[C@]12C`: the compound was called inactive. As a reminder, the AC50 is the concentration at which the activity in the assay is half-maximal. As for `CC1=C2C[C@H]3[C@@H](CC=C4C[C@@H](O)CC[C@@]43C)[C@@H]2CC[C@]12O[C@@H]1C[C@H](C)CN[C@H]1[C@H]2C`, the AC50 was 25.9 µM (active). As for `Cc1cc2c3c(c1)C(c1ccccc1)=N[C@@H](NC(=O)c1ccncc1)C(=O)N3CC2`, the result was inactive. `Cc1cccc([N+](=O)[O-])c1`: the call was inactive. For `ClC1=C(Cl)[C@]2(Cl)[C@@H]3[C@H]4C[C@H]([C@@H]5O[C@H]45)[C@@H]3[C@@]1(Cl)C2(Cl)Cl`, the result was inactive. On the same count and under the same terms, with `Cc1ccccc1CO[C@@H]1C[C@@]2(C(C)C)CC[C@]1(C)O2` the entry was “inactive”.

For `CO/C=C(/C(=O)OC)c1ccccc1COc1cccc(C(F)(F)F)n1`, the AC50 is 2.66 µM (active).

For `O=C(O)C(F)(F)C(F)(F)C(F)(F)C(F)(F)C(F)(F)C(F)(F)C(F)(F)C(F)(F)F`, the result was inactive. Consider `N#Cc1ccc(N(CC(N)=O)CC(F)(F)F)cc1C(F)(F)F`, for which the outcome was inactive. On to `O=C(N[C@H]1CN2CCC1CC2)c1cc2ccoc2cn1`, for which the compound was classed as inactive. With `C=CC(N)=O`, the call was inactive. Still for that read-out and setting: with `CCNc1nc(NC(C)C)nc(SC)n1` the entry was “inactive”.
